# From paper PMC4336329 (PLoS ONE, 2015)
# The whole screen tested about 310,000 compounds, of which about 14,000 (4.5%) showed an effect of 50% or more. Effects have a minus sign here. This excerpt belongs to a sample that is enriched for strong results.
# Molecular target: human ether-à-go-go-related gene (hERG) potassium channel (human, UniProt Q12809)
# Experiment: primary screen, population patch clamp on CHO cells stably expressing hERG; higher = less effect of the substance
# 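Also: peak tail current of the secondary pulse compared with the same well before compound.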
# Chain of human ether-à-go-go-related gene (hERG) potassium channel (Q12809 whole entry, looked up): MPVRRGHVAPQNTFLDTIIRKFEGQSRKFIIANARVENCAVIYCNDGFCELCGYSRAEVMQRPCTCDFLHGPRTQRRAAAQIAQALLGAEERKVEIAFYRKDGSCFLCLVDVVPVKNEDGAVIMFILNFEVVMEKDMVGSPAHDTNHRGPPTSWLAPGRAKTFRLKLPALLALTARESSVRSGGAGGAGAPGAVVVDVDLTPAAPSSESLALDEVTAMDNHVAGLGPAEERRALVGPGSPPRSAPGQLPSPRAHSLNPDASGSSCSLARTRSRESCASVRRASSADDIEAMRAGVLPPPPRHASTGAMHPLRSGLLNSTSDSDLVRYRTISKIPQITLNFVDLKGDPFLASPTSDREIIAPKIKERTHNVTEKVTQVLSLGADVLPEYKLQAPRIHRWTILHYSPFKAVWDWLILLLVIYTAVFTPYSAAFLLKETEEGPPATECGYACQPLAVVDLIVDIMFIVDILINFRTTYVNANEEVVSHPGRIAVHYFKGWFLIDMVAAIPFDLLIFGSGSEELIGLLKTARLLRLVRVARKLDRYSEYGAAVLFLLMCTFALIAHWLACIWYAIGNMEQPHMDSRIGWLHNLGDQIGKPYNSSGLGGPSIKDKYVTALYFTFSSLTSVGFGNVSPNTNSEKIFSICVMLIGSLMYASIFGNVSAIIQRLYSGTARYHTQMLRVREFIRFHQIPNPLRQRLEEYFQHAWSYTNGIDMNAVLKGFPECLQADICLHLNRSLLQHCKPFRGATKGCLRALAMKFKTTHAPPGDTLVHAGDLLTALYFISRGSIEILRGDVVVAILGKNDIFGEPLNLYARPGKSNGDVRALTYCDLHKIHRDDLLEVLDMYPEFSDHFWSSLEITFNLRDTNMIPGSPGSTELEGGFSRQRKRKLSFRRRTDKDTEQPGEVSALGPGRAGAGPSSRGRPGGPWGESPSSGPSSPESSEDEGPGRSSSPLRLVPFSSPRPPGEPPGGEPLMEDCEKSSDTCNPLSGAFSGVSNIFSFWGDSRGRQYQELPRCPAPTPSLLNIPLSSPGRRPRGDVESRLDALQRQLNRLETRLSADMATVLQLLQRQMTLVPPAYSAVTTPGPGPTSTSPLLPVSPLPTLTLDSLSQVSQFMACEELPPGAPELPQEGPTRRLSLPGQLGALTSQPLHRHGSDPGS
row,SMILES,"hERG current change (%, negative = inhibition) at 10uM"
1,CN(CCc1ccccc1)Cc1c[nH]c2ccccc12.O=C(O)C(=O)O,-56.7%
2,O=C(NC1CCCC1)c1cc2nc(-c3ccccc3)cc(-c3ccccc3)n2n1,-23.3%
3,O=C(c1ccccc1)c1cccn1CC(=O)N1CCN(c2ccccc2)CC1,-9.33%
4,CCC(=O)Nc1cc2c3c(c1)CCC(=O)N3CCC2,1.44%
5,Cc1ccc(S(=O)(=O)N(CC(=O)NN=C2CCN(C)CC2)c2ccc(C(C)C)cc2)cc1,-21.3%
6,C/C(=N\NC(=O)COc1ccccc1-c1ccccc1)c1cccnc1,-53.9%
7,COc1ccc(OC)c(S(=O)(=O)Nc2ccc3c(c2)n(C)c(=O)n3C)c1,1.61%
8,CN(C)S(=O)(=O)c1cc(NC(=O)CN2CCOCC2)ccc1Cl,17.7%
9,Cc1ccc(S(=O)(=O)N(C)C)cc1NC(=O)C1CCC1,12.2%
10,Cc1cccc(/C=C2\Sc3ccc(C(=O)N4CCCCC4)cc3N(C)C2=O)c1,12.1%
11,Cc1cc(C(=O)OCC(=O)Nc2nc(-c3ccccc3)cs2)c(C)o1,15.8%
12,COc1ccc(-n2c(-c3ccc(Br)cc3)c[n+]3c2CCc2ccccc2-3)cc1.[Br-],-85.2%
13,O=C(CN(C(=O)c1csnn1)c1ccc(Cl)cc1)NCCc1ccccc1,-5.16%
14,O=[N+]([O-])c1cc(S(=O)(=O)Nc2cccc(C(F)(F)F)c2)ccc1-n1nnc2ccccc21,0.81%
15,CC(C)(C)CN1CCN(Cc2cc3ccccc3[nH]2)CC1CCO (stereo not shown),-8.03%
16,O=C1C2CCCCN2C(=O)N1CCCCN1CCN(c2ccc(F)cc2)CC1 (stereo not shown),-44%
17,Cc1ccc(C(=O)c2oc3ccccc3c2N)cc1,-7.77%
18,O=S(=O)(Nc1ccc(Cl)nn1)c1ccccc1,12.7%
19,CN(C)c1ccc(C(=S)N2CCN(c3ccc([N+](=O)[O-])cc3)CC2)cc1,-18.7%
20,CCN(CC)S(=O)(=O)c1cccc(C(=O)Nc2ccccc2)c1,-28%
21,COC(=O)C1CCN(C(=O)c2sc3nc(-c4ccc(F)cc4)cn3c2C)CC1,-59.5%
22,CCc1ccccc1OCC(=O)OCC(=O)Nc1cc(C)on1,-2.74%

row,SMILES,"hERG current change (%, negative = inhibition) at 10uM"
1,CCCN(Cc1nnc(-c2ccccc2Cl)o1)C(=O)c1ccc(C)c(S(=O)(=O)N2CCOCC2)c1,-55.8%
2,O=C(Nc1ccccc1C(=O)O)c1ccccc1,8.69%
3,O=C1CN=C(c2ccc(Br)cc2)c2c(sc3c2CCCC3)N1CCN1CCCCC1,-64.4%
4,CCCCCCCN1CCC(=O)N([C@H](CO)c2ccccc2)CC1,-63.7%
5,O=C(OCC(=O)c1ccc(Cl)s1)c1ccc(CO)cc1,-2.65%
6,CCc1ccc(C(=O)/C=C/NCc2ccc(F)cc2)cc1,-4.74%
7,CCC(c1nnnn1Cc1ccc(OC)cc1)N1CCN(C(=O)c2ccco2)CC1.Cl (stereo not shown),-55.5%
8,CC(C)(C)c1ccc(C(=O)/C=C2\NC(=O)CS2)cc1,-9.16%
9,CC(=O)N1CCN(c2ccc(NC(=O)c3cccc(OCc4ccccc4)c3)cc2)CC1,7.06%
10,O=C(COc1ccc2c3c(c(=O)oc2c1)CCC3)NC1CCN(Cc2ccccc2)CC1,-24.9%
11,Cc1sc2ncn(CC(=O)N3CCN(c4ccccn4)CC3)c(=O)c2c1S(=O)(=O)N1CCCCC1,-36.7%
12,Cc1nc2sccn2c(=O)c1S(=O)(=O)NCc1ccccc1,-2.53%
13,COc1ccc(-c2cc3nc(C)cc(N)n3n2)cc1,3.53%
14,CCCCCCCCNC(=O)c1cccnc1SCC(=O)Nc1ccccc1OC,2.4%
15,OCCC1CN(C2CCC2)CCN1Cc1ccc(F)c(F)c1 (stereo not shown),5.12%
16,CCCOc1ccc(/C(O)=C2/C(=O)C(=O)N(CCCOC)C2c2cccnc2)cc1 (stereo not shown),-5.91%
17,C[N+]1(CC(=O)OCCCC2CCCCC2)CCCC1.[I-],-8.31%
18,CC1CCN(C(=O)C2CCN(CCCc3ccccc3)CC2)CC1.O=C(O)C(=O)O,-62.3%
19,CN(C)C1=NC[C@H](Cc2ccccc2)N1CCCC1CCCCC1,-70.8%
20,Cc1cc(NCC2CCCCC2)nc2ccccc12,-42.7%
21,O=C(c1nc2ccccn2c1CN1CCCC(OCc2ccccc2)C1)N1CCCC1 (stereo not shown),-44.8%
22,CCO[C@H]1OC(C(=O)Nc2ccccc2)=C[C@@H](c2coc3ccccc3c2=O)[C@@H]1CCCO,-28.5%

row,SMILES,"hERG current change (%, negative = inhibition) at 10uM"
1,COc1ccccc1-c1nnc(SCC(=O)NCc2ccco2)n1N,17.2%
2,CCCc1cc(=O)[nH]c(SCC(=O)Nc2cc(C)on2)n1,-70.9%
3,CCN(CC)CCNC(=O)c1ccccc1N,-5.76%
4,Nc1ccccc1C(=O)N/N=C1/C2CN3CCN(C2)CC1(Cc1ccccc1)C3,-37.8%
5,COc1ccc(CN2CCc3c([nH]c4ccccc34)C2)c(OC)c1C,-62.4%
6,CCOc1cc(C(=O)NC2CC(C)(C)NC(C)(C)C2)cc(OCC)c1OCC,20%
7,CCOC(=O)c1sc2nc(SCC(=O)N(CC)CC)n(CCCN3CCCC3=O)c(=O)c2c1C,-32.4%
8,O=C(CN1CCOCC1)N1CCN(c2nnc(-c3ccccc3)c3ccccc23)CC1,7.35%
9,C=CCc1c(C)nc2c(-c3ccccc3)cnn2c1N1CCOCC1,12.3%
10,Cc1ccc(OCC(=O)N2CCCC(N3CCN(c4ccc(F)cc4)CC3)C2)cc1 (stereo not shown),-101%
11,O=C(NCCC(=O)N(CCc1ccccc1)Cc1ccccc1)c1ccccc1Cl,-72.9%
12,O=S(=O)(NC1CCCCCC1)c1cccc2cccnc12,5.29%
13,CC(CCc1ccccc1)NC(C)C(O)c1ccc(O)cc1.Cl (stereo not shown),-65.3%
14,CC1(C)CC(=O)C2=C(C1)c1c(ccc3ccccc13)NC2c1ccco1 (stereo not shown),14.1%
15,COc1ccc(C(CC(=O)NCCN2CCOCC2)NS(=O)(=O)c2ccc(C)cc2)cc1 (stereo not shown),5.28%
16,CCCCNC(=O)C1Cc2cc(S(=O)(=O)N3CCCCC3)ccc2N1C(C)=O (stereo not shown),17.4%
17,CC1CN(c2nnnn2-c2ccccc2)CC(C)O1 (stereo not shown),-23.1%
18,N#Cc1c(N2CCN(C(=O)c3ccco3)CC2)nc(-c2ccccc2)c2c1CCCC2,-5.84%
19,CCCCCCN1CC(=O)N2Cc3[nH]c4ccccc4c3C[C@H]2C1=O,-9.11%
20,CCN(CC)CCn1c2c(c(SCC(=O)Nc3cc(C)on3)nc1=O)CCCC2,-25%
21,Cc1ccc(C(=O)N/C(=C\C=C\c2ccccc2)C(=O)NCc2ccco2)cc1,-50.3%
22,CC12CCC(=O)N1C(C(=O)Nc1ccc(SC(F)F)cc1)CS2 (stereo not shown),-57.6%

row,SMILES,"hERG current change (%, negative = inhibition) at 10uM"
1,CN(Cc1ccccc1)C(=O)CN(Cc1ccccc1)S(C)(=O)=O,-4.6%
2,O=C(NCCCN1CCOCC1)C1CC(=O)N(c2ccccc2)C1 (stereo not shown),12.1%
3,Cc1cccc(CCNC(=O)CCS(=O)(=O)c2cc3c(cc2Cl)NC(=O)CO3)c1,3.71%
4,O=C(CSc1ncccn1)Nc1ccccc1,3.55%
5,Cc1noc(/C=C/c2ccccc2F)c1S(=O)(=O)N1CCC(C(=O)N2CCN(C)CC2)CC1,-19.5%
6,CCOc1ccc2[nH]c3c(NCCN(C)C)ncnc3c2c1,-19%
7,CCCCN1C(Nc2ccccc2)=NC[C@@H]1Cc1ccccc1,-66.1%
8,CCCCC(CC)CNC(=O)C1CCCN(S(=O)(=O)c2cnc[nH]2)C1 (stereo not shown),3.45%
9,Cc1ccccc1-n1nnc2c(=O)oc3ccccc3c21,8.96%
10,CCOc1ccc2[nH]c3c(NCCO)ncnc3c2c1,23.1%
11,CC(C)NC(=O)[C@]1(C)CCC[C@@]2(C)C3CC[C@@]4(C)C[C@]3(CCC21)CC4=O (stereo partly shown),6.23%
12,O=C(COc1ccccc1O)N1CCN(C(=O)c2ccco2)CC1,-24.8%
13,Cc1ccc(CSCC(=O)Nc2cc(S(=O)(=O)N3CCOCC3)ccc2OC(C)C)cc1,-30.5%
14,NNC(=O)CNc1cccc(Cl)c1,15.4%
15,Cc1ccc(-n2nc(C(=O)NN)c(C)c(C#N)c2=O)cc1Cl,14.5%
16,CC1(/[N+]([O-])=C/c2ccccc2F)CCCCC1=O (stereo not shown),25.2%
17,CCOC(=O)[C@H]1[C@H]2COc3ccc(Cl)cc3[C@@H]2N2C(=O)CN(Cc3ccc(Cl)cc3)C(=O)[C@@]12C,2.8%
18,Cc1ccc(C2(C)NC(=O)N(CC(=O)NCc3ccccc3Cl)C2=O)cc1 (stereo not shown),9.54%
19,Fc1ccc(/C=N/NC(=S)Nc2ccc(Cl)cc2)cc1F,9.62%
